Sampled rows, rich in hits. Any-hit rate of the full collection: about 3%.
p53ts 39C kill: kills p53ts cells at the nonpermissive temperature; H1299-p53A138V viability at 39C, ATP luminescence, 24 h; Potency, µM (doses to about 46.1 µM), without a hit: at the highest dose activity change, negative = cell killing, hits mostly cytotoxic; 1.5% of 130,000 active; note: % is set by controls: 0 for no effect and ±100 for the full control effect; nearly all actives have a fitted effect of over 55% in size
p53ts 32C kill: kills p53ts cells at the permissive temperature; H1299-p53A138V at 32C, ATP luminescence viability, 24 h; Potency, µM (top dose mostly 46.1 µM), for inactives: at the top dose activity change, negative = cytotoxicity, usual class: cytotoxic; 0.93% of 130,000 active;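 note: 0% = DMSO and -100% = full killing by reference compound; nearly all actives have a fitted effect of over 55% in size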
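H1299-p53 A138V cells (temperature-sensitive p53) exposed 24 h to up to 46 uM compound at 32C, where p53 is wild-type in conformation. Viability read as ATP luminescence and normalised to DMSO and 100 uM tamoxifen. AC50 fitted with the Hill equation.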
Peg3 imprint: induces erasure of genomic imprints in mouse ES cells. mouse ES Peg3-LacZ reporter, beta-gal luminescence, 40 h. Potency, µM (highest dose often 60.7 µM), for inactives: at the top dose activity change, positive = activation, usual class: activators. 0.02% of 110,000 active
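Each well holds 300 Peg3LacZ-Neo (maternal) female ES cells incubated 40 h at 37C, 5% CO2. LacZ is measured by BetaGlo luminescence, with AC50 and maximum efficacy derived from dose-response curves.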
CRE-bla Fsk: alters forskolin-stimulated CRE reporter signaling in CHO cells | CHO CRE-bla reporter (cAMP response element driving beta-lactamase), forskolin EC10, beta-lactamase ratio | Potency, µM (titrated, usually from 38.2 µM), for inactives: at the top dose activity change, negative = inhibition, actives largely listed as activators | 2.5% of 71,000 active; active = well fitted activation curve with a large enough effect in the signal ratio, with a control signal flat, not every such curve was filed as active; inconclusive = small, poorly fitted or top-dose-only effect, or effect the other way, or a change in a side signal; the % refers to the signal ratio; note: % of control where 0% means no effect
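Titrated compounds plus EC10 NKH 477 on CHO CRE-bla cells, 3 h, 37 °C. CCF4, 2 h RT. Ratio 460/530 nm → AC50.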
IkB signaling: suppresses IkB signaling in ABC-DLBCL reporter cells; ABC-DLBCL IkBa-CBG/CBR dual luciferase ratio, 4 h; response scale: scaled: untreated 0%, proteasome inhibitor 100%; Potency, µM (titrated, usually from 57.1 µM), without a hit: at the highest dose IkBa stabilization activation; 0.04% of 110,000 active; AID 445; active = well fitted curve in the direction sought with a large enough effect in the signal ratio, not every such curve was filed as active; inconclusive = small, poorly fitted or top-dose-only effect, or a change in a side signal; the % refers to the signal ratio;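 note: the direction sought is a rising ratio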
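In this assay, an IκBα–CBG68 fusion accumulates when IKK-driven degradation is blocked; native CBR normalizes for cell number. OCI-Ly3 cells were treated 4 h with compound and doxycycline, then green and red light read after Chroma-Glo addition.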
* marks the source's active call; other numbers are inactive results; ? = inconclusive; . = no result shown; [ ] = dose if it differs, or a comment. Unless noted, calls come from the whole dose curve; as a rule, active = well fitted curve in the direction sought with a large enough effect; inconclusive = small, poorly fitted or top-dose-only effect, or another doubt; inactive = no such curve, though single readings can be large; an effect the other way counts as inactive or inconclusive. Potency is the fitted concentration of half-maximal effect.

SMILES	p53ts 39C kill	p53ts 32C kill	Peg3 imprint	CRE-bla Fsk	IkB signaling
O=c1c(-c2cccs2)nc2cnc(N3CCOCC3)nc2n1Cc1ccc(F)cc1	-9%	9%	-1%	?	4%[11.4 µM]
O=C(CCn1cccn1)Nc1ccc(Br)cc1F	-14%	5%	-6%[10.9 µM]	.	0%
O=C(Nc1ccc(CN2CCOCC2)cc1)c1cc2ccccn2n1	6.3µM*	5µM*	-88%	5%	6%
O=c1c(-c2ccc(F)cc2)nc2cnc(Oc3ccccc3)nc2n1C[C@H]1CCCO1	12%	-6%	.	?	0%[11.4 µM]
COC(=O)c1ccc2c(c1)N(Cc1nc(-c3cccc(C)c3)oc1C)C(=O)C1CCCN21 (centres undefined)	-27%	-26%	-15%	4µM*	-5%
COC(=O)C1CCN(C(c2cc(OC)c(OC)c(OC)c2)c2sc3nc(C)nn3c2O)CC1 (centres undefined)	-4%	-16%	-42%	13µM*	-2%
Nc1cccc(-c2nc3ccc(N)cc3s2)c1	3.2µM*	3.2µM*	-90%	?	?
COc1ccccc1Nc1nn2c(=O)c3ccc(C(=O)NCCc4ccccc4)cc3nc2s1	3.2µM*	3.2µM*	-34%[10.9 µM]	.	?
O=S(=O)(NCCNC/C=C/c1ccc(Br)cc1)c1cccc2cnccc12	.	.	-32%	.	.
COC(=O)c1ccc2c(=O)n(CC3CCCO3)c(SCC(=O)Nc3ccccc3OC)nc2c1 (centres undefined)	-24%	-16%	-16%	13µM*	5%
CCOC(=O)C1CCN(C(=O)CSc2n[nH]c(-c3ccccc3)n2)CC1	8%	-7%	-2%[10.9 µM]	.	65%
COc1ccccc1OCCCn1c(C2CC(=O)N(c3ccccc3Cl)C2)nc2ccccc21 (centres undefined)	-21%	-17%	-12%[10.9 µM]	.	?
c1ccc(-c2ccc(-c3ccc(C4=NCCN4)cc3)o2)cc1	-14%[9.22 µM]	-1%[9.22 µM]	-16%[10.9 µM]	0.5µM*	-4%[11.4 µM]
CC1=C(C(=O)OC2CCCCCC2)C(c2cccc(Cl)c2)CC(=O)N1 (centres undefined)	20µM*	-19%	-13%[10.9 µM]	.	?
COC(=O)c1sccc1NC(=O)c1ccc(OC)cc1	-12%	1%	-20%	?	-1%
COc1ccccc1CNS(=O)(=O)c1c(C(=O)N2CCC(C)CC2)c(C)n(C)c1C	-23%	-2%	-9%[10.9 µM]	.	-1%
COc1ccc(C2C(=O)c3ccccc3C2=O)cc1	13µM*	10µM*	-10%	.	.
COc1ccc(CCNc2oc(-c3ccccc3OC)nc2C#N)cc1	-1%	-6%	-33%	?	?
CC(=O)c1ccc(NC(=O)CSc2nnc(NC(=O)NC3CCCCC3)s2)cc1	7.9µM*	7.1µM*	-18%[10.9 µM]	.	?
CCCCOC(=O)c1ccc(NC(=O)c2sc3nc(C)cc(C)c3c2N)cc1	?	16µM*	-12%[10.9 µM]	.	?
CCOc1ccc(-c2cc3nc(C4CCN(C(=O)OC(C)(C)C)CC4)c(C(=O)Nc4c(C)cccc4C)cn3n2)cc1	22%	10%	-16%[10.9 µM]	.	3%
CCc1c2c(nc3cccc(C(C)C)c13)-c1cccc(=O)n1C2	7%	3%	-17%	13µM*	.
COCC(=O)/C=C1\Sc2ccccc2N1C	-1%	-14%	-29%	8%	1%
O=c1c2c(nc3n1CCCCC3)-c1ccccc1CC21CCCCC1	30%	6%	.	.	.
COCCNS(=O)(=O)c1cc(-c2nn(C)c(=O)c3ccccc23)ccc1C	-2%	9%	2%	13µM*	0%
SMILES	p53ts 39C kill	p53ts 32C kill	Peg3 imprint	CRE-bla Fsk	IkB signaling
O=c1c2ccccc2nc(-c2ccco2)n1/N=C/c1ccccc1O	-1%	-4%	.	.	.
COc1ccc(C(=O)Nc2cccc3c2C(=O)NC3=O)cc1S(=O)(=O)N1CCOCC1	-2%	8%	8%	2.5µM*	1%
COc1ccc(-c2nc3ccccc3s2)cc1NC(=O)COc1cccc(C)c1	10µM*	-22%	-9%[10.9 µM]	.	-3%
CCN1c2ccccc2NC2C1C(C(C)=O)C(=O)N2c1ccc(Cl)cc1 (centres undefined)	20µM*	?	3%	?	?
CCn1c(=N)c(C(=O)OC)cc2c(=O)n3ccccc3nc21	-11%	-1%	-5%	10µM*	-2%
COc1ccc(C(=O)Nc2ccc(C)cn2)c(OC)c1	0.63µM*	0.5µM*	-89%	30%	?
Cc1ccccc1CS(=O)(=O)c1ncc(Cl)c(C(=O)Nc2nnc(C(C)C)s2)n1	7.9µM*	16µM*	-17%[10.9 µM]	.	?
Cc1cc(C)n2c(Br)c(CSc3nc4ccccc4o3)nc2n1	0%	1%	-23%	6.3µM*	-1%
Cc1ccc(C2C(=O)N(C3CCCCCC3)CC(=O)N2CCC2=CCCCC2)cc1 (centres undefined)	?	-1%	24%[10.9 µM]	.	?
CCc1ccc(NCc2cc3cc4c(cc3n(CC(=O)Nc3ccc(Cl)cc3)c2=O)OCO4)cc1	-19%	10%	10%[10.9 µM]	.	0%
CCCN1CCN(CCCNC(=O)c2cc3c(s2)-c2c(C)cccc2OC3)CC1	10µM*	?	-18%[10.9 µM]	.	?
COc1ccc(C(=O)NC(c2ccccc2Cl)c2cc(Cl)c3cccnc3c2O)cc1 (centres undefined)	2.5µM*	-9%	-21%[10.9 µM]	.	?
COc1cc(Nc2cc(C)nc3nc(C)nn23)cc(OC)c1OC	3%	5%	3%	4µM*	1%
Cc1ccc(Nc2c(-c3ccccn3)nc3ccc(Br)cn23)cc1	17%	-7%	-6%[10.9 µM]	.	?
COc1ccccc1-c1cc2nc(C)c(CCC(=O)NCc3cccc(Cl)c3)c(C)n2n1	-15%	15%	-4%[10.9 µM]	.	?
CCOC(=O)c1c(NC(=O)COc2ccc(OC)cc2)sc(C(=O)N(CC)CC)c1C	30%	49%	-15%[10.9 µM]	.	?
COc1ccc(-c2nnc(SCc3ccccc3F)o2)cc1OC	-9%	8%	-16%	13µM*	0%
Cc1ccc(S(=O)(=O)Nc2cccc(-c3ccc(N4CCCCC4)nn3)c2)s1	1µM*	13µM*	-11%[10.9 µM]	.	-1%
O=C(c1cc2ccccc2o1)N1CCCCCC1	0%	-4%	-51%	-3%	3%
c1ccc(-c2noc(-c3ccc4ccccc4c3)n2)nc1	0.63µM*	0.32µM*	-91%	3%	?
COc1ccc(-c2nn(C)c(=O)c3ccccc23)cc1CNC(=O)c1ccco1	-11%	-15%	-12%	?	4%
COC(=O)c1ccc(NC(=O)CSc2nc(=O)[nH]c3c2CCCC3)cc1	7%	-11%	7%[10.9 µM]	.	?
Cc1cccc(-c2nc(CN3CCCC(C(=O)NC4CCCCCC4)C3)c(C)o2)c1 (centres undefined)	-24%	-8%	-20%	-17%	-3%
COc1cc(SC)ccc1C(=O)Nc1ccc2c(c1)OCCO2	13µM*	10µM*	-74%	17%	?

High-throughput results as filed in PubChem BioAssay.
